Measurements taken from PubChem BioAssay (Tox21).
“And” between values parts separate entries of the source, which are not always exact repeats. Equal values may be shown once. Records with an inconclusive call do not appear. The source made the active and inactive calls. Unless noted, the call rests on the fitted dose curve; in most records, active means well fitted curve in the direction sought with a large enough effect in the repeat runs; inconclusive means weak or mixed curves; inactive means no such curve, though single readings can be large; an effect the other way counts as inactive or inconclusive.

Assays:
[1] = qHTS assay for small molecules that induce genotoxicity in human embryonic kidney cells expressing luciferase-tagged ATAD5 (AID 651632); conditions: HEK293T ATAD5-luciferase induction, 16 h; series mostly up to 83.3 µM; further: nearly all actives have a fitted effect of over 15% in size
In short: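 DMSO vehicle served as the control. HEK293T reporter cells, 16 hr at 37C, then 30 min Amplite at room temperature; ATAD5 induction is measured as luciferase activity.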

[2] = qHTS assay for small molecule agonists of the p53 signaling pathway - cell viability (AID 651633; calls by dose curve; further: nearly all actives have a fitted effect of over 30% in size; further: potency means the concentration at half of the fitted maximal effect); conditions: p53RE-bla HCT-116 viability, ATP luminescence, 16 h; series mostly up to 83.3 µM
In short: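 p53RE-bla cells, seeded at 4,000 per well and rested 5 h at 37 C/5% CO2, received compounds in DMSO for 16 h at 37 C. CellTiter-Glo was then added, and luminescence was read after 30 min at room temperature to gauge cytotoxicity.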

[3] = qHTS assay for small molecules that induce genotoxicity in human embryonic kidney cells expressing luciferase-tagged ATAD5 - cell viability (AID 651634; calls by dose curve; further: nearly all actives have a fitted effect of over 25% in size); conditions: HEK293T ATAD5-luc cells viability, CellTiter-Fluor, 15.5 h; series mostly up to 83.3 µM
In short: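 Here HEK293T cells with the ATAD5 luciferase reporter are incubated with test compounds for 15.5 hr, and cytotoxicity is then gauged by measuring protease activity in live cells using fluorescence.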

[4] = qHTS assay for small molecule disruptors of the mitochondrial membrane potential - cell viability (AID 720634; calls by dose curve; further: nearly all actives have a fitted effect of over 20% in size; further: potency means the concentration at half of the fitted maximal effect); conditions: HepG2 viability, ATP luminescence (CellTiter-Glo), 1 h; series mostly up to 83.2 µM
In short: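 Viability of HepG2 cells is scored from ATP content by luminescence; cells are exposed to compound for 1 hr at 37 C and 5% CO2, then dosed with m-MPI dye before the CellTiter-Glo reagent.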

[5] = qHTS assay to test for compound auto fluorescence at 590 nm (red) in HepG2 cells (AID 720674); conditions: HepG2 autofluorescence, red 540/590 nm, 1 h; series mostly up to 91.3 µM
In short: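 Rose Bengal sodium served as the red fluorophore standard. HepG2 monolayers (overnight attachment, MEM with 10% FBS) were exposed to test compounds for 1 hr at 37 C and read at Ex 540/Em 590 nm.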

[6] = qHTS assay to test for compound auto fluorescence at 535 nm (green) in HepG2 cells (AID 720675); conditions: green autofluorescence 485/535 nm, 1 h; series mostly up to 91.3 µM
[7] = qHTS assay to test for compound auto fluorescence at 460 nm (blue) in HEK293 cells (AID 720678); conditions: blue autofluorescence 405/460 nm; series mostly up to 91.3 µM
In short: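 After cell attachment (4-5 hr, 37C), compounds were pinned onto HEK293 monolayers in 10% dialyzed FBS medium. The blue channel (405/460 nm) was read following overnight culture. Equivalency was calculated against triamterene.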

[8] = qHTS assay to test for compound auto fluorescence at 590 nm (red) in HEK293 cells (AID 720679); conditions: red autofluorescence 540/590 nm; series mostly up to 91.3 µM
In short: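 Plates of HEK293 cells (10% dialyzed FBS) are treated with 23 nL compound or DMSO vehicle after a 4-5 hr attachment period, incubated overnight at 37C, and read for red fluorescence at 540/590nm.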

[9] = qHTS assay to test for compound auto fluorescence at 535 nm (green) in HEK293 cells (AID 720680); conditions: green autofluorescence 485/535 nm; series mostly up to 91.3 µM
[10] = qHTS assay to test for compound auto fluorescence at 460 nm (blue) in HEK293 cell free culture (AID 720681); conditions: cell-free medium, autofluorescence 405/460 nm (blue); series mostly up to 91.3 µM
In short: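 Test compounds were pinned into cell-free culture medium (DMEM with 10% FBS) and fluorescence was read directly at Ex/Em 405/460 nm. Signals were expressed as fluorescence equivalents of triamterene, with DMSO vehicle as control.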

[11] = qHTS assay to test for compound auto fluorescence at 535 nm (green) in HEK293 cell free culture (AID 720682); conditions: cell-free medium, green autofluorescence 485/535 nm; series mostly up to 91.3 µM
In short: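 Using fluorescein as calibrant, autofluorescence was quantified at 485/535 nm in cell-free DMEM containing 10% FBS after pintool addition of compound or vehicle.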

[12] = qHTS assay to test for compound auto fluorescence at 590 nm (red) in HEK293 cell free culture (AID 720683); conditions: cell-free medium autofluorescence, Ex540/Em590 red; series mostly up to 91.3 µM
In short: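 Tox21 10K library compounds were pinned into cell-free DMEM with 10% FBS and fluorescence was read at excitation 540 nm. Activity is expressed as Rose Bengal sodium equivalency.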

[13] = qHTS assay to test for compound auto fluorescence at 590 nm (red) in HepG2 cell free culture (AID 720684); conditions: cell-free medium autofluorescence, red 540/590 nm; series mostly up to 91.3 µM
In short: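 Ex 540 / Em 590 nm read of compound in cell-free MEM (10% FBS). Rose Bengal sodium reference.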

[14] = qHTS assay to test for compound auto fluorescence at 460 nm (blue) in HepG2 cell free culture (AID 720685); conditions: Cell-free culture medium, blue autofluorescence 405/460 nm; series mostly up to 91.3 µM
In short: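 Cell-free plates of MEM plus 10% FBS received 23 nL compound or DMSO vehicle; blue-channel (405/460 nm) intensity scored against triamterene as reference fluorophore.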

[15] = qHTS assay to test for compound auto fluorescence at 535 nm (green) in HepG2 cell free culture (AID 720686); conditions: Cell-free medium, green autofluorescence 485/535 nm; series mostly up to 91.3 µM
[16] = qHTS assay to test for compound auto fluorescence at 460 nm (blue) in HepG2 cells (AID 720687); conditions: autofluorescence 405/460 nm, 1 h; series mostly up to 91.3 µM
In short: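 Cells (2,000/well in MEM with 10% FBS) attached overnight at 37 C, then were exposed to compound or DMSO for 1 hr at 37 C, 5% CO2. Fluorescence read at Ex/Em 405/460 nm, expressed as triamterene-equivalent signal.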

[17] = target: Glucocorticoid receptor (Homo sapiens) (UniProt P04150); test: qHTS assay to identify small molecule agonists of the glucocorticoid receptor (GR) signaling pathway (AID 720691; active means well fitted activation curve with a large enough effect in the signal ratio in the repeat runs, not every such curve was filed as active; the % refers to the signal ratio); conditions: GR-bla HeLa, beta-lactamase reporter ratio, 18 h; activation: at 62.4 µM (top of the series)
Glucocorticoid receptor (Homo sapiens), sequence (P04150 whole entry, looked up): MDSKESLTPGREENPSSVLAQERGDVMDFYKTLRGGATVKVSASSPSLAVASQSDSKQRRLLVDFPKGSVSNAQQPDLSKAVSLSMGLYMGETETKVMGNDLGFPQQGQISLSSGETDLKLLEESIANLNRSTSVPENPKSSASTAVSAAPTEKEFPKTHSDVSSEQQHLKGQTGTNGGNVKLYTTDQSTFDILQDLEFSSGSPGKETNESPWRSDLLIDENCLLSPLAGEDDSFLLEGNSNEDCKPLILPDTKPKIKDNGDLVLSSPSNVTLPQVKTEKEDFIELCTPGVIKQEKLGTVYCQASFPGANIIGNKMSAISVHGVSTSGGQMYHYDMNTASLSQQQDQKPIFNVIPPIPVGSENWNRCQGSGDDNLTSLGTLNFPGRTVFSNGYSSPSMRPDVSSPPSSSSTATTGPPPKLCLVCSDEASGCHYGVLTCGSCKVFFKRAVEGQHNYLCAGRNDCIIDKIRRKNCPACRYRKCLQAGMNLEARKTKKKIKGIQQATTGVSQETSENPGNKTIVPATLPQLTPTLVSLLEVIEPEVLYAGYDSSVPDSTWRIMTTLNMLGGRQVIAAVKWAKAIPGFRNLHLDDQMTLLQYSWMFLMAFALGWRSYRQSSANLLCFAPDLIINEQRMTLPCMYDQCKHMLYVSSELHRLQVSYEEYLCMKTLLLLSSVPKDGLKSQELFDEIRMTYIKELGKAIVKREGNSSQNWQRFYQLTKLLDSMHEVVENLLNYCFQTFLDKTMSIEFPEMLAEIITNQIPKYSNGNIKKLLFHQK
In short: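 Compounds in DMSO, alongside positive controls, were added to GR-bla HeLa reporter cells and incubated 18 h at 37 C; GRE-driven beta-lactamase was detected by fluorescence after 2 h with FRET substrate at room temperature.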

[18] = target: Glucocorticoid receptor (Homo sapiens) (UniProt P04150); test: qHTS assay to identify small molecule antagonists of the glucocorticoid receptor (GR) signaling pathway (AID 720692; active means well fitted inhibition curve with a large enough effect in the signal ratio in the repeat runs, not every such curve was filed as active; the % refers to the signal ratio; further: potency means the concentration at half of the fitted maximal effect); conditions: GR-bla HeLa, beta-lactamase FRET ratio, dexamethasone-stimulated, 18 h; series mostly up to 58.5 µM
In short: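 In a 1536-well cell format, compounds were added 4 h after seeding GR-bla HeLa cells, together with dexamethasone at 5 nM final; reporter activity was measured by FRET-substrate fluorescence following 18 h at 37 C.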

[19] = qHTS assay for small molecule disruptors of the mitochondrial membrane potential (AID 720635); conditions: HepG2 mitochondrial membrane potential, Mito-MPS dye ratio; series mostly up to 83.2 µM; further: potency means the concentration at half of the fitted maximal effect
In short: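 HepG2 cells (2,000/well) attached overnight at 37C, then took compound for 1 hr at 37C, 5% CO2. Mito-MPS dye was added for 30 min; fluorescence was read at 490/535 nm (monomers) and 540/590 nm (aggregates).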
On the % scale 0 is the no-effect control and ±100 the full control effect.

CCO[Si](CCCSSSSCCC[Si](OCC)(OCC)OCC)(OCC)OCC
inactive: Potency [1] | Potency [2] | Potency [3] | Potency [4] | Potency [5] | Potency [6] | Potency [7] | Potency [8] | Potency [9] | Potency [10] | Potency [11] | Potency [12] | Potency [13] | Potency [14] | Potency [15] | Potency [16] | Potency [17] | Potency [18]

Brc1ccccc1-c1ccccc1
active: Potency [19] 51.6 µM
inactive: Potency [1] | Potency [2] | Potency [3] | Potency [5] | Potency [6] | Potency [7] | Potency [8] | Potency [9] | Potency [10] | Potency [11] | Potency [13] | Potency [14] | Potency [15] | Potency [16] | Potency [17]

CCN(CC)CCSC(=O)C(c1ccccc1)c1ccccc1
inactive: Potency [1] | Potency [2] | Potency [3] | Potency [4] | Potency [5] | Potency [6] | Potency [7] | Potency [8] | Potency [9] | Potency [10] | Potency [11] | Potency [13] | Potency [14] | Potency [15] | Potency [16] | Potency [17]
active: Potency [18] 19 µM and 10.7 µM

CC(C)(C)c1cc(/C=C2\SC(=N)NC2=O)cc(C(C)(C)C)c1O
inactive: Potency [1] | Potency [4] | Potency [5] | Potency [6] | Potency [7] | Potency [8] | Potency [9] | Potency [10] | Potency [11] | Potency [12] | Potency [13] | Potency [14] | Potency [15] | Potency [16]
active: Potency [2] 68.6 µM | Potency [19] 12.2 µM

Cc1occc1SSc1ccoc1C
inactive: Potency [1] | Potency [2] | Potency [4] | Potency [19] | Potency [5] | Potency [6] | Potency [7] | Potency [8] | Potency [9] | Potency [10] | Potency [11] | Potency [12] | Potency [13] | Potency [14] | Potency [15] | Potency [16] | Potency [17]

Oc1ccc(-c2ccccc2)c(Cl)c1
inactive: Potency [1] | Potency [3] | Potency [5] | Potency [6] | Potency [7] | Potency [8] | Potency [9] | Potency [10] | Potency [11] | Potency [13] | Potency [14] | Potency [15] | Potency [16] | Potency [17] | Potency [18]
active: Potency [2] 61.1 µM | Potency [19] 8.63 µM

CC(NCCC(c1ccccc1)c1ccccc1)c1ccccc1 (stereo unspecified)
active: Potency [2] 29.8 µM | Potency [19] 8.8 µM
inactive: Potency [1] | Potency [4] | Potency [5] | Potency [6] | Potency [7] | Potency [8] | Potency [9] | Potency [10] | Potency [11] | Potency [12] | Potency [13] | Potency [14] | Potency [15] | Potency [16]

c1cc2c3c(c1)ccc1cccc(c13)C2
active: Potency [19] 62.4 µM
inactive: Potency [1] | Potency [2] | Potency [3] | Potency [5] | Potency [6] | Potency [7] | Potency [8] | Potency [9] | Potency [10] | Potency [11] | Potency [13] | Potency [14] | Potency [15] | Potency [16] | Potency [17]

COc1ccccc1OCCNCC(O)COc1cccc2[nH]c3ccccc3c12 (stereo unspecified)
active: Potency [19] 23.7 µM
inactive: Potency [1] | Potency [2] | Potency [3] | Potency [4] | Potency [5] | Potency [6] | Potency [7] | Potency [8] | Potency [9] | Potency [10] | Potency [11] | Potency [12] | Potency [13] | Potency [14] | Potency [15] | Potency [16] | Potency [17]

CCCCCCCC/C=C/CCCOC(C)=O
inactive: Potency [1] | Potency [2] | Potency [3] | Potency [4] | Potency [5] | Potency [6] | Potency [7] | Potency [8] | Potency [9] | Potency [10] | Potency [11] | Potency [12] | Potency [13] | Potency [14] | Potency [15] | Potency [16] | Potency [17]

CCOC(=O)[C@@](C)(N)Cc1ccc(O)c(O)c1
inactive: Potency [1] | Potency [2] | Potency [3] | Potency [4] | Potency [19] | fluorescence, relative to Rose Bengal [5] -0.208% [at 18.6 µM] | fluorescence, % of fluorescein control [6] -0.17% [at 18.6 µM] | fluorescence, % of triamterene [7] 0.197% [at 18.6 µM] | fluorescence, % of fluorescent control [8] 0.559% [at 18.6 µM] | fluorescence, % of fluorescein [9] -0.0378% [at 18.6 µM] | fluorescence, % of fluorescent control [10] 0.186% [at 18.6 µM] | activity change [11] -0.0329% [at 18.6 µM, active compounds read high] | fluorescence, % of fluorescent control [12] 0.256% [at 18.6 µM] | fluorescence, % of Rose Bengal [13] 0.0263% [at 18.6 µM] | fluorescence, % of fluorescent control [14] 0.193% [at 18.6 µM] | fluorescence, % of fluorescein control [15] -0.0478% [at 18.6 µM] | fluorescence, % of fluorescent control [16] 0.0997% [at 18.6 µM] | Potency [17] | Potency [18]

c1ccc(Nc2cccc3ccccc23)cc1
inactive: Potency [1] | Potency [2] | Potency [3] | Potency [5] | Potency [6] | Potency [7] | Potency [8] | Potency [9] | Potency [10] | Potency [11] | Potency [13] | Potency [14] | Potency [15] | Potency [16] | Potency [17]
active: Potency [4] 54.5 µM | Potency [19] 43.8 µM and 43.3 µM

CN(C)CCOC(c1ccccc1)c1ccccc1 (tested in a mixture with another compound)
inactive: Potency [1] | Potency [2] | Potency [3] | Potency [4] | Potency [5] | Potency [6] | Potency [7] | Potency [8] | Potency [9] | Potency [10] | Potency [11] | Potency [12] | Potency [13] | Potency [14] | Potency [15] | Potency [16] | Potency [17]
